# Compounds with a hit are over-represented: about 2.9% of the library has one in this group of screens.
# KLK7 zymogen act: proKLK7 zymogen activators, primary screen, biochemical, fluorescence intensity. purified proKLK7, EDANS-DABCYL substrate fluorescence; 100% is mature enzyme control, 0% vehicle. 370,000 tested, 0.9% active. activation, % at 7 µM;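 active = activation above the mean of all tested compounds plus 3 SD, computed per campaign excluding outliers beyond control limits, cut at about 13% in these data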
# ADAM10 inh: human ADAM10 inhibitors, primary screen, biochemical, QFRET, HTS; Disintegrin and metalloproteinase domain-containing protein 10 (Homo sapiens), O14672; recombinant ADAM10, EDANS/DABCYL FRET peptide cleavage, 3 h; inhibition, % at 7 µM; 370,000 tested, 0.62% active; AID 720582, 2013;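 active = inhibition above a per-campaign cutoff equal to the mean of compounds falling between control-based bounds plus 3 SD, cut at about 20% in these data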;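 note: 0% = DMSO wells while the 100% control is not disclosed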
# PLC-gamma1 inh: PLC-gamma1 enzyme inhibitors, primary screen, biochemical, fluorescence, purified enzyme | AID 720700, 2013 | fluorogenic substrate | 370,000 tested, 0.84% active | inhibition, % at 12.2 µM; in the data active = inhibition above about 9.5%
# PLC-beta3 inh: human PLC-beta3 inhibitors, primary screen, biochemical, fluorescence | AID 720704, 2013 | Purified PLC-beta3, fluorogenic substrate | inhibition, % at 12.2 µM | 1-phosphatidylinositol 4,5-bisphosphate phosphodiesterase beta-3 (Homo sapiens), Q01970 | 370,000 tested, 0.18% active;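 note: 0% = median of compound wells on plate and 100% = full blocker control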
# ADAM17 inh: ADAM17 inhibitors, primary screen, biochemical, QFRET. recombinant ADAM17, EDANS/DABCYL FRET peptide cleavage. inhibition, % at 6.95 µM. 370,000 tested, 0.83% active. AID 720648, 2013;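 active = inhibition above the mean of compounds lying between control limits plus 3 SD, set per campaign, cut at about 8.5% in these data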;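 note: 0% = DMSO-only wells as the low control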
# ADAM10 ctr: ADAM10 inhibitors, counter-screen for ADAM17 exosite inhibitor project, biochemical, FRET, human ADAM10; shares compounds with ADAM17 inh; recombinant ADAM10, EDANS/DABCYL FRET peptide cleavage, 3 h; inhibition, % at 6.95 µM; 2,900 tested, 47% active;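 active = mean inhibition over the triplicate runs exceeds the activity threshold set in the earlier primary screen, cut at about 20% in these data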;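 note: 0% = DMSO wells and 100% = marimastat wells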
# ADAM17 confirm: ADAM17 inhibitors, hit retest, confirmation, biochemical, QFRET peptide cleavage | shares compounds with ADAM17 inh | recombinant ADAM17, EDANS/DABCYL QFRET peptide cleavage | inhibition, % at 6.95 µM | 2,900 tested, 65% active | AID 743257, 2014;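 active = mean inhibition across replicates above the hit cutoff set in the primary screen, cut at about 8.5% in these data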;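 note: 0% = DMSO wells and 100% = marimastat wells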
# PLCg1 ctr: PLC-gamma1 enzyme inhibitors, counter-screen for PLC-beta3 inhibitor project, biochemical, fluorescence; 3,300 tested, 3.1% active; inhibition, % at 12.3 µM; AID 743258, 2014; shares compounds with PLC-gamma1 inh; purified PLC-gamma1, fluorogenic substrate; in the data active = inhibition above about 9.5%
# PLCbeta3 conf: PLC-beta3 inhibitor confirmation, biochemical, fluorescence, purified enzyme. inhibition, % at 12.3 µM. shares compounds with PLC-gamma1 inh. 3,300 tested, 1% active. AID 743261, 2014. fluorogenic substrate fluorescence
# * = called active by the depositor; . = no result given. Cut-off read from the data, not from the text of the source, unless noted: active = inhibition above about 11%; inactive = the rest.
SMILES,KLK7 zymogen act,ADAM10 inh,PLC-gamma1 inh,PLC-beta3 inh,ADAM17 inh,ADAM10 ctr,ADAM17 confirm,PLCg1 ctr,PLCbeta3 conf
COc1cc(/C=N\NC(=O)c2ccccc2F)ccc1Oc1ccc([N+](=O)[O-])cn1,0,15,9.6*,0,10.0*,6,7,-1,2
CCOC(=O)c1c(NC(=O)C2CC2)sc2c1CC(C)(C)OC2,0,3,2,3,-4,.,.,.,.
C/C=C/c1ccccc1OCCCN1CCC(C(O)(c2ccccc2)c2ccccc2)CC1,0,10,13*,4,13*,14,9.2*,1,2
Cc1ccc2c(CN3CCCCC3)cc(=O)oc2c1C,0,0,-8,-9,-3,.,.,.,.
CCOC(=O)n1c(=O)n(Cc2ccccc2Cl)c2ccccc21,1,3,-4,0,0,.,.,.,.
CCc1nc2ccc(C(=O)Nc3cc(-c4ccccc4)ccc3OC)cn2c1N(C)Cc1ccc(OC)cc1,-14,-7,-16,-20,-1,.,.,.,.
CCC(=O)c1ccc(OCc2ccccc2)c(OC)c1,0,-11,1,1,-4,.,.,.,.
Cc1ccnc(NC(=O)CNC(=O)c2ccc3c(c2)OCO3)c1,1,-1,1,-4,-1,.,.,.,.
CC(C)(C)c1ccc(S(=O)(=O)Nc2ccc(C(=O)N3CCCC3)cc2)cc1,0,5,7,-8,0,.,.,.,.
Cc1cc(NS(=O)(=O)c2ccc(NC(=O)C(C)Oc3ccc4c(C)cc(=O)oc4c3)cc2)no1 (stereo unspecified),0,-54,-5,-11,-23,.,.,.,.
CCN(CC)C(=O)C[n+]1cccc(C(N)=O)c1,-1,8,9.6*,10,2,.,.,-3,-1
Cc1ccc(S(=O)(=O)N2CCC(=O)N(C(COCc3cccc(C)c3)C(C)C)CC2)cc1 (stereo unspecified),1,12,11*,2,7,.,.,2,2
O=C(Cc1ccccc1)N1CCN(C(=O)c2ccco2)CC1,0,1,-1,-1,-3,.,.,.,.
CCCCn1c(-c2csc3c2CCCC3)n[nH]c1=S,0,6,15*,-3,13*,10,5,-2,-4
O=C1OC(Cc2ccccc2)(c2ccccc2)c2ccccc21 (stereo unspecified),1,18,11*,11*,11*,8,2,0,0
COC(=O)[C@]12C[C@H](CC(=O)N3CCN(C(=O)C4CC4)CC3)C(=O)N(Cc3cccc4ccccc34)C1=C[C@H](COCc1ccccc1)O[C@@H]2C,0,8,14*,2,10.0*,24*,20*,-6,-3
O=C(Cc1c(F)cccc1Cl)Nc1ccccc1C(=O)N1CCOCC1,0,-15,2,-3,-1,.,.,.,.
O=C(CN1C(=O)c2cccc3cccc1c23)N1CCN(c2ccccc2)CC1,0,-4,-59,-64,-2,.,.,.,.
CC(C)NC(=O)c1ccccc1NC(=O)C1CC(=O)N(C(C)C)C1 (stereo unspecified),0,-6,-1,-10,-1,.,.,.,.
CC(OC(=O)c1cc2sccc2n1C)C(=O)NCC1CCCO1 (stereo unspecified),-1,6,-2,0,-5,.,.,.,.
CCCCn1c(C(C)NC(=O)COC)nc2ccccc21 (stereo unspecified),0,-8,10*,1,0,.,.,-3,-15
COc1cccc(C(O)c2cnc(C(C)C)n2C)c1OC (stereo unspecified),0,-13,1,2,-1,.,.,.,.
O=C(C[C@H]1C/C=C\CC[C@@H](Cc2ccc(F)cc2)C(=O)O[C@@H](c2ccccc2)CNC1=O)N[C@H](CO)Cc1ccccc1,0,7,11*,8,13*,17,12*,1,-1
Cc1cccc(NC(=O)COC(=O)c2c(-c3ccccc3)noc2C)c1,0,-11,2,2,4,.,.,.,.
CC(C)C[C@H](NC(=O)c1ccc(OC2CCN(C(=O)C3CC3)CC2)cc1)C(N)=O,0,-1,9.7*,-4,-9,.,.,-2,-5
SMILES,KLK7 zymogen act,ADAM10 inh,PLC-gamma1 inh,PLC-beta3 inh,ADAM17 inh,ADAM10 ctr,ADAM17 confirm,PLCg1 ctr,PLCbeta3 conf
Cc1ccc(NC(=O)CSc2nnc(-c3cnccn3)n2C)cc1C,-1,-9,9.7*,-8,1,.,.,-4,0
CC(C)(C)OC(=O)C[C@H]1C/C=C\C[C@H](CC(=O)N[C@H](CO)Cc2ccccc2)C(=O)N[C@@H](Cc2ccccc2)COC1=O,0,9,14*,13*,12*,4,4,1,2
CC(=O)Cn1c(N2CCC(Cc3ccccc3)CC2)nc2c1c(=O)[nH]c(=O)n2C,0,1,-1,1,0,.,.,.,.
Cc1ccc(C(C(=O)NC2CCCC2)N(Cc2ccccc2)C(=O)c2csnn2)o1 (stereo unspecified),1,0,6,1,2,.,.,.,.
COc1ccccc1CNC(=O)C1CCC(=O)N(CCCN2CCCC2=O)C1 (stereo unspecified),0,9,9.9*,2,0,.,.,-4,-2
Cc1cc(C)c(C)c(S(=O)(=O)N2CCC(C(=O)NCc3cccs3)CC2)c1C,0,13,12*,2,8.8*,4,1,-9,-5

# Source: PubChem BioAssay
